Laboratory results: PubChem BioAssay (NCI)
About 83,000 compounds went through this panel and 20% of them were active in at least one assay; those are over-represented in the sample as a whole.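 Plates (96-well) were seeded with cells, treated with compound at one concentration, and incubated for 48 hours before percent growth was determined.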 Activity calls are given as the source filed them. The calls were made as follows: active = growth percent below 10; inactive = the rest.

How the values were obtained:
Assay in all cases: NCI-60 one-dose screen, 48 h (100 = growth as untreated, 0 = no growth, -100 = all killed)
Conditions in all cases: 10 µM unless noted
DU-145 prostate = test system: DU-145 prostate
K-562 leukemia = test system: K-562 leukemia
MALME-3M melanoma = test system: MALME-3M melanoma
MDA-MB-231 breast = test system: MDA-MB-231 breast
RXF 393 renal = test system: RXF 393 renal
SF-268 CNS = test system: SF-268 CNS
SF-295 CNS = test system: SF-295 CNS
SF-539 CNS = test system: SF-539 CNS
UACC-257 melanoma = test system: UACC-257 melanoma
M14 melanoma = test system: M14 melanoma
HCT-15 colon = test system: HCT-15 colon
HT29 colon = test system: HT29 colon
SNB-19 CNS = test system: SNB-19 CNS
U251 CNS = test system: U251 CNS
PC-3 prostate = test system: PC-3 prostate
SK-MEL-5 melanoma = test system: SK-MEL-5 melanoma
UACC-62 melanoma = test system: UACC-62 melanoma
LOX IMVI melanoma = test system: LOX IMVI melanoma
SK-MEL-28 melanoma = test system: SK-MEL-28 melanoma
SNB-75 CNS = test system: SNB-75 CNS

Measured: growth

CC(=O)OC(C(=O)c1ccccc1)c1ccccc1 (stereo not given)
inactive: DU-145 prostate 111% | K-562 leukemia 96.5% | MALME-3M melanoma 95.8% | MDA-MB-231 breast 107% | RXF 393 renal 103% | SF-268 CNS 107% | SF-295 CNS 108% | SF-539 CNS 114% | UACC-257 melanoma 107% | M14 melanoma 104% | HCT-15 colon 105% | HT29 colon 80.4% | SNB-19 CNS 103% | U251 CNS 106% | PC-3 prostate 89% | SK-MEL-5 melanoma 102% | UACC-62 melanoma 100% | LOX IMVI melanoma 107% | SK-MEL-28 melanoma 107%

C=CC(=O)Nc1cc(Nc2nccc(-c3cn(C)c4ccccc34)n2)c(OC)cc1N(C)CCN(C)C
active: DU-145 prostate 9.23% | K-562 leukemia -40.1% | MALME-3M melanoma -82.4% | MDA-MB-231 breast -68.4% | RXF 393 renal -84.2% | SF-268 CNS -15.6% | SF-295 CNS -41.4% | SF-539 CNS -90.7% | UACC-257 melanoma -79.1% | M14 melanoma -79.4% | HCT-15 colon -63.9% | HT29 colon -61.2% | SNB-19 CNS -7.94% | U251 CNS -72.7% | PC-3 prostate -52.6% | SK-MEL-5 melanoma -96.5% | UACC-62 melanoma -68.8% | LOX IMVI melanoma -84.6% | SK-MEL-28 melanoma -87.2%

CN1CCN(CCOc2cc(OC3CCOCC3)c3c(Nc4c(Cl)ccc5c4OCO5)ncnc3c2)CC1
active: K-562 leukemia 5.29% | HT29 colon 7.45%
inactive: DU-145 prostate 43.8% | MALME-3M melanoma 98.3% | MDA-MB-231 breast 61.3% | RXF 393 renal 31.6% | SF-268 CNS 61.4% | SF-295 CNS 77.8% | SF-539 CNS 60% | UACC-257 melanoma 82.7% | M14 melanoma 79.4% | HCT-15 colon 54.6% | SNB-19 CNS 54.6% | U251 CNS 67.3% | PC-3 prostate 71% | SK-MEL-5 melanoma 87.4% | UACC-62 melanoma 99.6% | LOX IMVI melanoma 15.5% | SK-MEL-28 melanoma 104%

Cc1[nH]n(C(N)=S)c(=O)c1N=Nc1ccc(S(=O)(=O)Nc2ccncn2)cc1
inactive: DU-145 prostate 83.7% | K-562 leukemia 103% | MALME-3M melanoma 137% | MDA-MB-231 breast 84.7% | RXF 393 renal 108% | SF-268 CNS 85% | SF-295 CNS 125% | SF-539 CNS 99.2% | UACC-257 melanoma 117% | M14 melanoma 106% | HCT-15 colon 113% | HT29 colon 105% | SNB-19 CNS 99.8% | U251 CNS 113% | PC-3 prostate 77.1% | SK-MEL-5 melanoma 94.6% | UACC-62 melanoma 101% | LOX IMVI melanoma 87.4% | SK-MEL-28 melanoma 98.9%

O=C(Cn1cncn1)Nc1ccc(-c2nc3ccccc3s2)cc1
inactive: DU-145 prostate 94.5% | K-562 leukemia 85.8% | MALME-3M melanoma 100% | MDA-MB-231 breast 96.5% | RXF 393 renal 125% | SF-268 CNS 97.1% | SF-295 CNS 91.9% | SF-539 CNS 108% | UACC-257 melanoma 102% | M14 melanoma 111% | HCT-15 colon 101% | HT29 colon 105% | SNB-19 CNS 93% | PC-3 prostate 85.8% | SK-MEL-5 melanoma 86.7% | UACC-62 melanoma 95.2% | LOX IMVI melanoma 99.3% | SK-MEL-28 melanoma 111%

Cc1cc2c(-c3nc4ccccn4c3NC34CC5CC(CC(C5)C3)C4)c(O)c(O)cc2c(O)c1-c1c(C)cc2c(-c3nc4ccccn4c3NC34CC5CC(CC(C5)C3)C4)c(O)c(O)cc2c1O
active: K-562 leukemia 7.38% | MALME-3M melanoma 7.47% | SF-295 CNS 1.49% | SF-539 CNS -1.69% | M14 melanoma -0.979% | U251 CNS 6.36% | SK-MEL-5 melanoma -57.7% | UACC-62 melanoma 0.552% | LOX IMVI melanoma 3.37%
inactive: DU-145 prostate 19.2% | MDA-MB-231 breast 21.9% | RXF 393 renal 12.2% | SF-268 CNS 17% | HCT-15 colon 20% | HT29 colon 14.1% | SNB-75 CNS 19.6% | SNB-19 CNS 17.1% | PC-3 prostate 14.7% | SK-MEL-28 melanoma 17.3%

Clc1ccc2c(NCCNc3nc(N4CCCC4)nc4ccccc34)ccnc2c1
inactive: SF-268 CNS 16.2% | SNB-75 CNS 12.5% | SNB-19 CNS 25.1% | PC-3 prostate 21.9%
active: DU-145 prostate 5.1% | K-562 leukemia -24.9% | MALME-3M melanoma -69.6% | MDA-MB-231 breast -60.7% | RXF 393 renal -56.9% | SF-295 CNS -73.1% | SF-539 CNS -92.6% | M14 melanoma -71.5% | HCT-15 colon -34.5% | HT29 colon -27.2% | U251 CNS -44% | SK-MEL-5 melanoma -97.1% | UACC-62 melanoma -56.6% | LOX IMVI melanoma -85.7% | SK-MEL-28 melanoma -54.2%

CCN1CCN(c2nc(C)cc(N(CCNc3ccnc4cc(Cl)ccc34)Cc3ccc4c(c3)OCO4)n2)CC1
active: K-562 leukemia -54.9% | MALME-3M melanoma -82.2% | MDA-MB-231 breast -0.846% | RXF 393 renal -54.6% | SF-295 CNS -62.9% | SF-539 CNS -90.7% | M14 melanoma -80.2% | HCT-15 colon -6.94% | HT29 colon -13.4% | U251 CNS -44.6% | SK-MEL-5 melanoma -96.6% | LOX IMVI melanoma -74.5% | SK-MEL-28 melanoma -72%
inactive: DU-145 prostate 40.2% | SF-268 CNS 30.7% | SNB-19 CNS 29.9% | PC-3 prostate 50.7% | UACC-62 melanoma 44.9%
